MazEF act: increases E. coli MazEF RNase cleavage of RNA | FAM/BHQ RNA-DNA oligo cleavage fluorescence, 5 h | activation, % at 20 µM | 0.32% of 350,000 active | AID 504720; in the data active = activation above about 50%
Anthrax LF prot: inhibitors of Bacillus anthracis lethal factor protease. P15917. multiplex microsphere protease cleavage assay, LF. inhibition, % at 10 µM. 0.12% of 360,000 active. AID 588501
BoNT F protease: blocks Botulinum neurotoxin F light chain protease; Multiplex microsphere protease cleavage assay, flow cytometry; inhibition, % at 10 µM; 0.22% of 360,000 active; AID 588497; in the data active = inhibition above about 35%, passing the limit was not always enough; inconclusive = no clear call, values can overlap the other calls
Bead autofluor: flagged as autofluorescent in microsphere protease counterscreen; compound autofluorescence counterscreen, microsphere flow cytometry; stronger effect = higher value; fluorescence intensity (test concentration not listed); 3.1% of 360,000 active; in the data active = fluorescence intensity above about 16000; inconclusive = no clear call, values can overlap the other calls
BH1578 lux ind: induces V. cholerae light production without autoinducers; activation, % at 18.7 µM; V. cholerae BH1578 lux reporter, luminescence, 6 h; 0.16% of 350,000 active; in the data active = activation mostly above about 9.7%, no sharp cut-off; inconclusive = no clear call, values can overlap the other calls; inactive = mostly below about 3.7%
BoNT-A LC inh2: BoNT A light chain protease inhibition; multiplex microsphere protease substrate cleavage, flow cytometry; inhibition, % at 10 µM; 0.17% of 360,000 active; AID 588499
Numbers stand for hits; 0 = inactive; ? = inconclusive; - = no result shown; + = active, no number. Compounds with a hit are over-represented: about 3.9% of the library has one in this group of screens. Rule as the data show it, unless noted: active = inhibition above about 30%; inconclusive = no clear call, values can overlap the other calls; inactive = below that.

SMILES	MazEF act	Anthrax LF prot	BoNT F protease	Bead autofluor	BH1578 lux ind	BoNT-A LC inh2
Cc1ccc(S(=O)(=O)NCC(=O)OCC(=O)Nc2cccc(S(=O)(=O)N3CCOCC3)c2)cc1	0	0	0	0	0	0
O=C1CSC(=Nc2cccc([N+](=O)[O-])c2)N1	0	0	0	0	0	0
CCCCOc1ccc(C2C3CN(C(=O)OCC)CC=C3C(C#N)=C(N)C2(C#N)C#N)cc1OC (stereo not given)	0	0	0	23656	0	0
COC(=O)CCC(=O)c1oc2ccc(Br)cc2c1N	0	0	0	16549	0	0
Cc1cc(C)nc(SCc2nnc(SCC(=O)Nc3nc(-c4ccccc4)cs3)n2C)n1	0	0	0	0	0	0
O=S(=O)(c1cccc(-c2nnc(-c3ccc(Br)cc3)o2)c1)N1CCCCCC1	0	0	0	20866	0	0
Cc1noc(/C=C/N(C)C)c1S(=O)(=O)N1CCCC(C(=O)NCCC2=CCCCC2)C1 (stereo not given)	0	0	0	0	0	0
O=C(CCCn1c(=S)[nH]c2cc3c(cc2c1=O)OCO3)N1CCN(c2ccccn2)CC1	0	0	0	19027	0	?
COC(=O)Cn1c2ccc(C)cc2c2nc3ccccc3nc21	0	0	0	0	0	0
CSC[C@H]1CN(CCc2ccccc2)C(=O)[C@@H]1CC(=O)Nc1ccc(Br)cc1	0	0	0	0	0	0
COC(=O)C1=C(C)NC(=O)NC1c1ccccc1 (stereo not given)	0	0	0	23564	0	0
Nc1c(C(=O)Nc2ccccc2)sc2nc3c(c(-c4ccco4)c12)CCC3	87.0	0	0	0	0	0
CCC1(C)Cc2ccccc2-c2nc(NCCO)n(-c3ccccc3)c(=O)c21 (stereo not given)	0	0	0	16333	0	0
CCCc1nc2n[nH]c(N)c2c2c1COC(C)(C)C2	0	0	0	21384	0	0
Cc1cccc(NC(=O)CCCn2c(=S)[nH]c3ccccc3c2=O)c1	0	0	0	0	0	0
N=c1c[n+](N2CCOCC2)[n-]o1	352.8	0	0	0	0	0
CCCCN(CCCNC(=O)c1c(C)cc(=O)oc1C)c1ccccc1	0	0	0	22469	0	0
CCn1cc(Br)c(C(=O)Nc2ccc(OC)cc2)n1	0	0	0	0	0	0
Cc1ccc(S(=O)(=O)N2CCCC(C(=O)NCCc3ccc(Cl)cc3)C2)cc1 (stereo not given)	0	0	0	0	0	0
Cc1cc(NC(=O)CSc2nc3sc4c(c3c(=O)n2C)CCCC4)no1	0	0	0	17695	0	0
Cc1ccc(NC(=O)CSc2nnc3ccc(-c4ccncc4)nn23)cc1	0	0	0	?	0	0
COc1ccc(C(=O)COC(=O)c2c(-c3ccccc3)noc2C)c(OC)c1	67	0	0	0	0	0
CC(C)n1cnc2cc(NCc3ccccc3O)ccc21	0	0	0	0	0	0
O=C(CN1CCC(O)(c2cccc(F)c2)CC1)NCCc1c[nH]c2ccccc12	0	0	0	0	0	0
Cc1ccccc1C1=N/C(=C/c2cccs2)C(=O)O1	0	0	0	0	0	0
SMILES	MazEF act	Anthrax LF prot	BoNT F protease	Bead autofluor	BH1578 lux ind	BoNT-A LC inh2
O=C(CN1C(=O)c2ccc([N+](=O)[O-])cc2C1=O)NCC1CCCO1 (stereo not given)	0	0	0	0	0	0
Cc1noc(NS(=O)(=O)c2ccc(NC(=O)c3cnc4n(c3=O)CCS4)cc2)c1C	0	0	0	21016	0	0
Cc1ccc(S(=O)(=O)c2nc(-c3ccco3)oc2SCC(N)=O)cc1	0	0	0	0	0	0
CC(=O)c1cccc(NC(=O)c2ccc(N(Cc3ccc(C)cc3)S(C)(=O)=O)cc2)c1	0	0	0	17101	0	0
Nc1nonc1C(=O)NCCNCc1ccccc1	0	0	0	0	0	0
O=C(Cn1cncn1)N/N=C/c1cccc2ccccc12	0	0	0	0	0	0
CCN(Cc1cnn(C)c1)C(=O)c1ccc2nc(Cc3cccc(Cl)c3)oc2c1	0	0	0	0	0	0
COC(=O)CSc1nc2cc(C)ccc2cc1C#N	260.4	0	0	0	0	0
O=C(Cc1c(O)c2ccccc2[nH]c1=O)N(Cc1ccccc1)Cc1ccccc1	0	0	0	22649	0	0
Cc1ccc(Nc2nc(N)nc(CN3CCN(C)CC3)n2)cc1	0	0	0	0	0	0
COc1cc2cccc(OC)c(=O)c2c(O)c1OC	0	0	0	0	0	0
